From PubChem BioAssay
In the library only some 9.2% were active in any assay of this set; here they are far more common.
Rab9 prom act – activators of Rab9 promoter. AID 485297. 2.8% of 320,000 active. Huh7 Rab9 promoter-luciferase reporter, luminescence, 24 h. Potency, µM (highest dose often 9.22 µM), for inactives: top-dose activation, negative = inhibition, actives largely listed as activators; also: % of control where 0% means no effect; nearly all actives have a fitted effect of over 60% in size
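Cells were plated at 1500 per well in reduced-serum medium with 10% FBS and left 2 h. Compound in DMSO was then added for 24 h at 37 °C. Reporter signal was read by luminescence after 10 min with luciferase detection reagent.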
SMN2 splice up – increases expression of the SMN2 splice variant; HEK293 SMN2-luciferase splicing reporter, luminescence, 30-36 h; Potency, µM (highest dose often 46.1 µM), for the others: at the highest dose activity change, positive = activation, hits mostly activators; 2.8% of 210,000 active; AID 1458; also: % of control where 0% means no effect; nearly all actives have a fitted effect of over 55% in size
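HEK293 cells carry an SMN2 […]–luciferase reporter in which exon 7 inclusion puts luciferase in frame. Cells were plated 10-12 h before compound addition, then incubated 30-36 h at 37C. ONE-Glo luminescence was read; sodium butyrate at 4.5 mM final served as control.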
ELG1 genotoxic – genotoxicity induction in ELG1-luciferase HEK293T cells; HEK293T ELG1-luciferase reporter, luminescence, 16 h; Potency, µM (titrated, usually from 46 µM), for inactives: top-dose activity change, positive = activation, usual class: activators; 1.3% of 330,000 active; AID 504466; also: % of control where 0% means no effect; nearly all actives have a fitted effect of over 60% in size
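Cells (2,000/well) expressing the ELG1-luciferase fusion are dosed by pin tool and kept 16 hr at 37 °C, 5% CO2. Signal comes from ONE-Glo luciferase reagent after 30 min at room temperature.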
FLuc modulator – firefly luciferase modulation, counter-screen for miR-21 project; Potency, µM (doses to about 57.5 µM), inactives show at the highest dose activity change, negative = inhibition, hits mostly inhibitors; 6.9% of 360,000 active; purified FLuc, Km substrates, luminescence inhibition; P08659;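 also: plate controls were vehicle for no effect and reference inhibitor for full effect; nearly all actives have a fitted effect of over 55% in size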
Target sequence (P08659 whole entry, looked up): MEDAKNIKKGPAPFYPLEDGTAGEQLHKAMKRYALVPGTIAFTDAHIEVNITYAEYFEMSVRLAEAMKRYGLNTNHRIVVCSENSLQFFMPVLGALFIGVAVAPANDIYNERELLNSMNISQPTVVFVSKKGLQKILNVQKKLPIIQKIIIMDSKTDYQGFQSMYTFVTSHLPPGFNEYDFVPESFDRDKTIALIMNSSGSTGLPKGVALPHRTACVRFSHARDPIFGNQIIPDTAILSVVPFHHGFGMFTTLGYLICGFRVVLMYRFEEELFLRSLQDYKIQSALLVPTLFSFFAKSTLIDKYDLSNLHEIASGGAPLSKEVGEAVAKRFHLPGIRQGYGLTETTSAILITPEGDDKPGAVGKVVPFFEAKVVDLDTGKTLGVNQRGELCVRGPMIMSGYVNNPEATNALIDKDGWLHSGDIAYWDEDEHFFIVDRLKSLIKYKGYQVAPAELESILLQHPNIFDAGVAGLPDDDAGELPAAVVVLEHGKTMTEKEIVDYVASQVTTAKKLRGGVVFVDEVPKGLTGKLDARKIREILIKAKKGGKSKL
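Biochemical qHTS of compounds, final roughly 60 µM downward over six points, against 10 nM purified firefly luciferase using Km concentrations of substrates (10 uM D-luciferin, 10 uM ATP) in Tris acetate pH 7.5 buffer; luminescence output.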
NPC1 promoter act – NPC1 promoter activation; Potency, µM (titrated, usually from 9.22 µM), for the others: at the highest dose activation, most hits filed as activators; 2.4% of 320,000 active; Huh7 NPC1 promoter luciferase reporter, 24 h; also: % of control where 0% means no effect; nearly all actives have a fitted effect of over 60% in size
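Stable NPC1-promoter luciferase Huh7 line; cpd (DMSO) 24 h, 37 °C, 5% CO2; Amplite luciferase reagent 10 min RT; luminescence readout. qHTS format.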
ELG1 repair inh – blocks ELG1-dependent DNA repair in HEK293T cells | HEK293T ELG1-luciferase reporter, luminescence, 16 h; DNA damage induced by 5-fluorouridine | Potency, µM (doses to about 46.1 µM), for inactives: at the top dose activity change, negative = inhibition, actives largely listed as inhibitors | 2.3% of 330,000 active | AID 504467; also: % is scaled to controls: 0 for no effect and ±100 for the full control effect; nearly all actives have a fitted effect of over 55% in size
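Quantitative HTS, concentration-response format. 2,000 cells/well co-treated with 5-fluorouridine and compound, 16 hr in 5% CO2 at 37 °C; ONE-Glo luminescence read after 30 min.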
* = called active by the depositor; [ ] = remark or other dose. Calls follow the shape of the dose curve; as a rule, active = well fitted curve in the direction sought with a large enough effect; inconclusive = small, poorly fitted or top-dose-only effect, or another doubt; inactive = no such curve, though single readings can be large; an effect the other way counts as inactive or inconclusive. Potency is read from the fitted curve at half-maximal effect.

How did COc1cccc(/C=C/C(=O)OCC(=O)c2ccc(C)c(C)c2)c1OC do in these assays?
Rab9 prom act: -3%; ELG1 genotoxic: 0%; FLuc modulator: inconclusive; NPC1 promoter act: 1%; ELG1 repair inh: 7%

How did Cc1nn(CC(C)C)c(=S)[nH]c1=O do in these assays?
Rab9 prom act: -9%; SMN2 splice up: 5.6µM*; ELG1 genotoxic: -4%; FLuc modulator: 0%; NPC1 promoter act: -4%; ELG1 repair inh: 11%

How did O=C(O)C1CCCCC1C(=O)Nc1ccc(-c2ccccc2)cc1 (stereo unspecified) do in these assays?
Rab9 prom act: inconclusive; SMN2 splice up: 27%; ELG1 genotoxic: inconclusive; FLuc modulator: 17µM*; NPC1 promoter act: 18%; ELG1 repair inh: inconclusive

Results for NC(=O)C1=C[C@H](C2CCCCC2)C[C@H](OCc2ccc(CO)cc2)O1 ?
Rab9 prom act: 3.2µM*; ELG1 genotoxic: 2.9µM*; FLuc modulator: 11µM*; NPC1 promoter act: 2.5µM*; ELG1 repair inh: inconclusive

What do the screens show for `COc1cc(C(=O)Nc2ccc(C)cn2)c([N+](=O)[O-])cc1OC`?
Rab9 prom act: -1%; SMN2 splice up: 3%; ELG1 genotoxic: 2%; FLuc modulator: 0%; NPC1 promoter act: -9%; ELG1 repair inh: 8%

Results for O=C(COC(=O)c1ccccc1Br)NCCc1ccc(F)cc1 ?
Rab9 prom act: 2%; SMN2 splice up: 2%; ELG1 genotoxic: 1%; FLuc modulator: -13%; NPC1 promoter act: -3%; ELG1 repair inh: inconclusive

What do the screens show for `CC(c1ccon1)N(C)C(=O)CCc1nnc(C2(c3ccc(Cl)cc3)CCC2)o1` (stereo unspecified)?
Rab9 prom act: 28%; ELG1 genotoxic: 7%; FLuc modulator: inconclusive; NPC1 promoter act: -6%; ELG1 repair inh: inconclusive

What do the screens show for `CC(C)(C)c1ccc(-c2noc(CCC(=O)N3CCOCC3)n2)cc1`?
Rab9 prom act: 1.8µM*; SMN2 splice up: inconclusive; ELG1 genotoxic: inconclusive; FLuc modulator: 2.4µM*; NPC1 promoter act: inconclusive; ELG1 repair inh: inconclusive

Results for c1ccc(C2=NNC(c3ccccn3)=NN2)nc1 ?
Rab9 prom act: 0.71µM*; ELG1 genotoxic: inconclusive; FLuc modulator: 3.4µM*; NPC1 promoter act: 3.5µM*; ELG1 repair inh: inconclusive

Results for CCOC(=O)Cn1c(=O)cc(C(F)(F)C(F)(F)F)c2c(C)nn(CC)c21 ?
FLuc modulator: -3%

Results for Cc1ccc2oc(=O)c(-c3nc4ccc(C)cc4[nH]3)cc2c1 ?
FLuc modulator: 3%

How did COc1ccc(-c2noc(CN(C)C(=O)Nc3ccccc3)n2)cc1 do in these assays?
Rab9 prom act: -5%; SMN2 splice up: -21%; ELG1 genotoxic: -3%; FLuc modulator: -8%; NPC1 promoter act: -2%; ELG1 repair inh: inconclusive

How did C[C@H](CO)N1C[C@H](C)[C@@H](CN(C)C(=O)NC2CCCCC2)Oc2c(NC(=O)C3CC3)cccc2C1=O do in these assays?
ELG1 genotoxic: 2%; ELG1 repair inh: inconclusive

What do the screens show for `c1ccc(C2=NN(c3ccccc3)CC2)cc1`?
Rab9 prom act: 3.5µM*; ELG1 genotoxic: inconclusive; FLuc modulator: 3.4µM*; NPC1 promoter act: 2.8µM*; ELG1 repair inh: inconclusive

How did CN(CC(=O)Nc1cccc(F)c1)C(=O)c1ccccc1-n1cnnn1 do in these assays?
Rab9 prom act: -1%; ELG1 genotoxic: -4%; FLuc modulator: -8%; NPC1 promoter act: -1%; ELG1 repair inh: 2%

Results for COC(=O)c1ccc(CSc2nc3ccccc3o2)cc1 ?
Rab9 prom act: 0.89µM*; SMN2 splice up: 22µM*; ELG1 genotoxic: inconclusive; FLuc modulator: 1.1µM*; NPC1 promoter act: 1.6µM*; ELG1 repair inh: inconclusive

How did COc1ccc(C(=O)Sc2ccc(C)cc2)cc1OC do in these assays?
Rab9 prom act: -6%; SMN2 splice up: 17%; ELG1 genotoxic: -9%; FLuc modulator: 6.7µM*; NPC1 promoter act: -4%; ELG1 repair inh: 0%

Results for CC(C)(C)c1ccc(C(=O)Nc2ccc(C=C(C#N)C#N)cc2)cc1 ?
Rab9 prom act: 0.5µM*; SMN2 splice up: inconclusive; ELG1 genotoxic: inconclusive; FLuc modulator: 4.8µM*; NPC1 promoter act: inconclusive; ELG1 repair inh: inconclusive

Results for COc1ccc(-c2csc(NC(=O)c3ccccc3F)c2C(=O)O)cc1 ?
Rab9 prom act: 17%; ELG1 genotoxic: -4%; FLuc modulator: 24µM*; NPC1 promoter act: inconclusive; ELG1 repair inh: 26%

Results for CCOC(=O)CC1COCCN1C(=O)c1ccc2oc(Cc3ccccc3)nc2c1 (stereo unspecified) ?
Rab9 prom act: 3.2µM*; ELG1 genotoxic: inconclusive; FLuc modulator: 12µM*; NPC1 promoter act: inconclusive; ELG1 repair inh: inconclusive

Results for COc1ccc(OC)c(C2=NOC(C(=O)Nc3cc(C)on3)C2)c1 (stereo unspecified) ?
Rab9 prom act: -1%; ELG1 genotoxic: -1%; FLuc modulator: 0%; NPC1 promoter act: 0%; ELG1 repair inh: 0%

How did CC(C)CCOc1ccc(Cn2c(=O)oc3ccccc32)cc1 do in these assays?
SMN2 splice up: -6%; FLuc modulator: -2%

Results for CC(C)/C=C/CN1CCC(Oc2ccc(C(=O)N3CCCC3)cc2)CC1 ?
Rab9 prom act: -6%; ELG1 genotoxic: 3%; FLuc modulator: 3%; NPC1 promoter act: -2%; ELG1 repair inh: 13%

How did S=C(NCCc1ccccc1)NCCc1ccccc1 do in these assays?
Rab9 prom act: 4.5µM*; SMN2 splice up: 13µM*; ELG1 genotoxic: inconclusive; FLuc modulator: 15µM*; NPC1 promoter act: 4.5µM*; ELG1 repair inh: inconclusive

What do the screens show for `CCCCn1c(N)c(N(CC(C)C)C(=O)Cc2ccc3c(c2)OCCO3)c(=O)[nH]c1=O`?
Rab9 prom act: -5%; ELG1 genotoxic: 0%; FLuc modulator: 4%; NPC1 promoter act: 2%; ELG1 repair inh: -3%

What do the screens show for `CCN(CC(=O)Nc1ccc(NC(C)=O)cc1)C(=O)c1ccc(=O)[nH]c1`?
Rab9 prom act: 17%; ELG1 genotoxic: 4%; FLuc modulator: 2%; NPC1 promoter act: -6%; ELG1 repair inh: 13%

How did O=C(NNC1=Nc2cccc3cccc1c23)c1ccccc1Br do in these assays?
Rab9 prom act: 0%; SMN2 splice up: -23%[1.84 µM]; ELG1 genotoxic: 4%; FLuc modulator: -1%; NPC1 promoter act: 0%; ELG1 repair inh: 10%

How did O=C(Nc1cccc(-c2cn3ccccc3n2)c1)c1ccccc1 do in these assays?
Rab9 prom act: inconclusive; SMN2 splice up: inconclusive; ELG1 genotoxic: -2%; FLuc modulator: 4.8µM*; NPC1 promoter act: 24%; ELG1 repair inh: inconclusive

What do the screens show for `CSc1ncccc1C(=O)OCC(=O)c1cc2ccccc2o1`?
Rab9 prom act: -9%; SMN2 splice up: 5%; ELG1 genotoxic: 3%; FLuc modulator: 21µM*; NPC1 promoter act: 10%; ELG1 repair inh: -2%
